Experimental data from PubChem BioAssay (NCI).
About 79,000 compounds went through this panel and 15% of them were active in at least one assay; those are over-represented in the sample as a whole. Activity calls are given as the source filed them. No stated cut-off is given here; in the data, active means growth inhibition above about 70%; inactive means the rest.

Tests used:
[1] = NCI Yeast Anticancer Drug Screen. Data for the rad50 strain (AID 155);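 further: 0% = growth of vehicle-only cultures of the same strain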; conditions: S. cerevisiae rad50 strain growth inhibition, hits give high values
Outline: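 Inhibition values express reduced yeast growth in compound-treated cultures relative to vehicle-treated controls.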

[2] = NCI Yeast Anticancer Drug Screen. Data for the mec2-1 strain (AID 157); conditions: S. cerevisiae mec2-1 strain, hits give high values
Outline: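 Growth inhibition is read against vehicle-treated controls after compound exposure of the mec2-1 yeast strain, which is defective in DNA damage repair or cell cycle control.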

[3] = NCI Yeast Anticancer Drug Screen. Data for the sgs1 mgt1 strain (AID 161);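 further: 0% = growth of cultures given vehicle only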; conditions: S. cerevisiae sgs1 mgt1 strain, hits give high values
Outline: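 This yeast growth screen uses a strain with defined DNA-repair lesions; compound-treated growth is compared with vehicle-treated growth.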

[4] = NCI Yeast Anticancer Drug Screen. Data for the cln2 rad14 strain (AID 165);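 further: 0% = growth equal to vehicle treated cultures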; conditions: S. cerevisiae cln2 rad14 strain, hits give high values
Outline: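 Growth inhibition, relative to vehicle-treated controls, is the read-out. The test organism is a yeast strain with defined genetic alterations, cln2 rad14.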

[5] = NCI Yeast Anticancer Drug Screen. Data for the bub3 strain (AID 167); conditions: S. cerevisiae bub3 mutant strain, hits give high values
Outline: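 Steps: expose the mutant yeast strain to compound; grow alongside vehicle-treated cultures; measure growth; express inhibition against the vehicle cultures.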

[6] = NCI Yeast Anticancer Drug Screen. Data for the mlh1 rad18 strain (AID 175); conditions: S. cerevisiae mlh1 rad18 strain growth inhibition, hits give high values
Outline: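 Cells of a genetically altered yeast strain, deficient in DNA damage repair, were treated with compound. Their growth was then compared with that of vehicle-treated cultures to give inhibition.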

[7] = at 5.0 µM (retest, dose inferred, filed as 0.5)
[8] = at 50.0 µM (retest, dose inferred, filed as 5.0)

Measured: growth inhibition

C/C(C=C(C#N)C#N)=C\c1ccc([N+](=O)[O-])cc1
active: [1]; at 50.0 µM 78.2% | [2]; at 50.0 µM 70.4% | [5]; [8] 81% | [6]; [8] 89%
inactive: [1]; [7] -9% | [1]; [8] 67% | [2]; [7] -16% | [2]; [8] 67% | [3]; [7] -1% | [3]; [8] 40% | [3]; at 50.0 µM 64.8% | [4]; [7] 36% | [4]; [8] 60% | [4]; at 50.0 µM 55.5% | [5]; [7] 15% | [5]; at 50.0 µM 64.8% | [6]; [7] -3% | [6]; at 50.0 µM 67.3%

CC(=O)NC1CCCCC1c1ccc(C2CCCCC2NC(C)=O)cc1 (stereo not given)
inactive: [1]; [7] -8% | [1]; [8] 3% | [1]; at 50.0 µM -11.9% | [2]; [7] -8% | [2]; [8] 9% | [2]; at 50.0 µM -9.3% | [3]; [7] -4% | [3]; [8] 19% | [3]; at 50.0 µM 5.3% | [4]; [7] -69% | [4]; [8] -6% | [4]; at 50.0 µM 66.8% | [5]; [7] -4% | [5]; [8] 1% | [5]; at 50.0 µM -2.45% | [6]; [7] 3% | [6]; [8] 3% | [6]; at 50.0 µM 1.9%

CCN(CC)CCCCSc1ccc([N+](=O)[O-])cc1[N+](=O)[O-]
active: [1]; at 50.0 µM 77.6% | [3]; at 50.0 µM 72.8% | [6]; at 50.0 µM 71.9%
inactive: [1]; [7] 27% | [1]; [8] 45% | [2]; [7] 32% | [2]; [8] 36% | [2]; at 50.0 µM 45.4% | [3]; [7] 32% | [3]; [8] 68% | [4]; [7] 43% | [4]; [8] 43% | [4]; at 50.0 µM 59.3% | [5]; [7] 30% | [5]; [8] 47% | [5]; at 50.0 µM 65.8% | [6]; [7] 23% | [6]; [8] 44%

Cc1c(N=Nc2ccccc2Cl)c(-c2ccccc2)nn1C(=S)S
inactive: [1]; [7] 16% | [2]; [7] -1% | [3]; [7] 4% | [4]; [7] -2% | [5]; [7] -3% | [6]; [7] -2%
active: [1]; [8] 90% | [1]; at 50.0 µM 96.2% | [2]; [8] 91% | [2]; at 50.0 µM 98.2% | [3]; [8] 95% | [3]; at 50.0 µM 97.8% | [4]; [8] 92% | [4]; at 50.0 µM 97.3% | [5]; [8] 85% | [5]; at 50.0 µM 97.3% | [6]; [8] 93% | [6]; at 50.0 µM 97.8%

Cc1ccc(/C=C/C(=O)/C=C/c2ccc(C)o2)o1
active: [1]; [8] 97% | [2]; [8] 99% | [2]; at 50.0 µM 71.3% | [3]; [8] 97% | [3]; at 50.0 µM 75% | [4]; [8] 81% | [5]; at 50.0 µM 75% | [6]; [8] 98% | [6]; at 50.0 µM 92.4%
inactive: [1]; [7] 50% | [1]; at 50.0 µM 65.8% | [2]; [7] 45% | [3]; [7] 49% | [4]; [7] 42% | [4]; at 50.0 µM 39% | [5]; [7] 47% | [5]; [8] 68% | [6]; [7] 62%

CC(=O)Oc1c(O)c2ccccc2c2ccccc12
inactive: [1]; [7] 6% | [2]; [7] -5% | [3]; [7] 2% | [4]; [7] -11% | [5]; [7] 5% | [6]; [7] -4%
active: [1]; [8] 93% | [1]; at 50.0 µM 99.5% | [2]; [8] 97% | [2]; at 50.0 µM 99.2% | [3]; [8] 83% | [3]; at 50.0 µM 99.3% | [4]; [8] 95% | [4]; at 50.0 µM 97.5% | [5]; [8] 96% | [5]; at 50.0 µM 99.5% | [6]; [8] 92% | [6]; at 50.0 µM 98.9%

CC1(C)CC(=O)C(CSC(=O)c2ccccc2)=C(O)C1
inactive: [1]; [7] -1% | [1]; [8] 17% | [1]; at 50.0 µM -13.9% | [2]; [7] -2% | [2]; [8] -1% | [2]; at 50.0 µM -5.45% | [3]; [7] -4% | [3]; [8] -3% | [3]; at 50.0 µM 3.05% | [4]; [7] -2% | [4]; [8] -11% | [4]; at 50.0 µM 45.6% | [5]; [7] -2% | [5]; [8] -2% | [5]; at 50.0 µM -27.6% | [6]; [7] -7% | [6]; [8] 15% | [6]; at 50.0 µM -6.2%

c1ccc2c3ccn4ccc5c6ccccc6[nH]c5c4c-3nc2c1
active: [1]; [8] 96% | [2]; [8] 88% | [3]; [8] 93% | [5]; [8] 96% | [6]; [8] 98% | [6]; at 50.0 µM 85.4%
inactive: [1]; [7] 38% | [1]; at 50.0 µM 65.3% | [2]; [7] 28% | [2]; at 50.0 µM 47.1% | [3]; [7] 27% | [3]; at 50.0 µM 47.2% | [4]; [7] 24% | [4]; [8] 39% | [4]; at 50.0 µM 34.1% | [5]; [7] 29% | [5]; at 50.0 µM 43.8% | [6]; [7] 33%

C=C1CC2(CCOc3ccccc32)OC1=O (stereo not given)
inactive: [1]; [7] 6% | [2]; [7] 17% | [3]; [7] 12% | [4]; [7] 5% | [4]; [8] 60% | [4]; at 50.0 µM 18.6% | [5]; [7] 4% | [6]; [7] 17%
active: [1]; [8] 70% | [1]; at 50.0 µM 80.5% | [2]; [8] 91% | [2]; at 50.0 µM 89.1% | [3]; [8] 92% | [3]; at 50.0 µM 95% | [5]; [8] 86% | [5]; at 50.0 µM 88.3% | [6]; [8] 89% | [6]; at 50.0 µM 91%

COC(=O)C1C(=O)CC(c2ccccc2)C1c1ccccc1 (stereo not given)
inactive: [1]; [7] 2% | [1]; [8] -4% | [1]; at 50.0 µM 6.5% | [2]; [7] 1% | [2]; [8] -3% | [2]; at 50.0 µM -6.25% | [3]; [7] -1% | [3]; [8] -4% | [3]; at 50.0 µM -7.85% | [4]; [7] 0% | [4]; [8] -5% | [4]; at 50.0 µM 15.8% | [5]; [7] 7% | [5]; [8] 10% | [5]; at 50.0 µM 1.2% | [6]; [7] 0% | [6]; [8] -3% | [6]; at 50.0 µM -0.75%
